In PubChem BioAssay AID504894 (National Center for Advancing Translational Sciences (NCATS), 2011):
The whole screen tested about 330,000 compounds, of which fewer than 10 were called active. Not all results are given here. A number with no mark means an inactive call. Calls come from the whole dose curve; as a rule, active = well fitted activation curve with a large enough effect; inconclusive = small, poorly fitted or top-dose-only effect, or another doubt; inactive = no such curve, though single readings can be large or run the other way. Square brackets hold non-standard residues; d marks the D form. Peptide text beside a SMILES is read from it. ξ: configuration not given here. Ac5c = NC1(C(=O)O)CCCC1; ξS = NC(CO)C(=O)O

Assay: Activators of T cell receptors: qHTS campaign; note: % of control where 0% means no effect
Details: primary human leukocytes, anti-CD3, IL-2 HTRF, 48 h; series mostly up to 9.22 µM; activation of IL-2 secretion: at the top concentration
Text: Normally activation of naive T cells requires two signals. 1. A signal through the T cell receptor (TCR) which provides antigen specificity to the response. 2. Signals through co-stimulatory molecules, which are necessary for proliferation, survival and cytokine production. In the absence of co-stimulatory signals T cells are not effectively activated, and may even be rendered anergic or unresponsive to subsequent signaling. This lack of costimulation has been shown in multiple model systems to be a major factor in the limited strength and effectiveness of anti-tumor T cell responses. The goal of this project is to identify small molecule compounds that will stimulate T cell activation in the presence of TCR signaling but in the absence of co-stimulatory signals, thereby allowing activation of naive T cells in the absence of co-stimulation. Identification of such compounds would have clear experimental and clinical applications in instances where desirable antigen-specific immune responses are not generated due to a lack of co-stimulation, for example in the generation of anti-tumor responses. In collaboration between the National Cancer Institute and NIH Chemical Genomics Center, a high-throughput amenable screen was developed to discover small molecules that co-stimulate and activate human T cell receptors. The screen will be carried out using a novel homogeneous time resolved fluorescence energy transfer (HTRF) assay to measure production of the cytokine IL-2 by activated T cells and will be tested against the NIH Molecular Libraries Small Molecule Repository (MLSMR). NIH Chemical Genomics Center [NCGC] NIH Molecular Libraries Probe Centers Network [MLPCN] MLPCN Grant: MH090820-01 Assay Submitter (PI): Richard Hodes, National Cancer Institute, NIH
Primary human leukocytes are incubated with a-CD3 beads and compounds for 48 hr. The amount of secreted IL-2 is then assayed with a HTRF IL-2 kit. The presence of IL-2 cytokine captures the detection reagents and brings the a-IL-2-K and a-IL-2-d2 into close proximity. Upon excitation with 320nm light, the europium cryptate is capable of transferring energy to acceptor molecules within close proximity, resulting in acceptor molecule emission at 665nm.

| SMILES | activation of IL-2 secretion [%] |
| --- | --- |
| CN1CCC(N(C)C(=O)c2ccc(Cl)c(S(=O)(=O)Nc3ccc(Cl)cc3)c2)CC1 | 1.82 |
| Cc1cc2c(cc1C)NC1(C[C@H]3CCC(=O)N4CC[C@@H](C1)[C@@H]34)C(=NC(C)(C)CC(C)(C)C)N2 (some centres not stated) | -11.4 |
| CN(C(=O)c1cccc(NC(=O)Cc2ccc(NC(=O)C3CCCN(C(=O)C4CC4)C3)cc2)c1)C1CC1 (configuration not stated) | -3.14 |
| O=C1/C(=C\c2ccc(O)cc2)CCC1CNc1ccc(Cl)cc1 (configuration not stated) | -0.0826 |
| O=C1C2C3C=CC(C3)C2C(=O)N1c1ncc([N+](=O)[O-])s1 (configuration not stated) | 0.761 |
| NNc1cccc(C=Cc2ccccc2)cc1=O | -0.278 |
| COc1ccc(-c2nnc(-c3ccc4ccccc4c3)o2)cc1 | -0.347 |
| Cc1nc(N)sc1-c1ccccc1 | 6.41 |
| NC(=O)C1(Nc2ccc(-c3ccccc3)cc2)CCCC1 | -6.79 |
| CCN(CC)CCCN1C(=O)C(=O)/C(=C(/O)c2c(C)nc3ccccn23)C1c1ccc(C)o1 (configuration not stated) | -1.01 |
| O=C1OC(Oc2ccc(Br)cc2)(c2ccccc2)c2ccccc21 (configuration not stated) | 10.2 |
| CN(C)C(=S)N=c1ssc(=S)n1Cc1ccco1 | 3.1 |
| CN(C(=O)c1cccc(NC(=O)Cc2cccc(NC(=O)C3CCCN(C(=O)C4CC4)C3)c2)c1)C1CCC1 (configuration not stated) | 0.256 |
| O=C(NNC(=O)c1ccccc1O)c1ccccc1O | -2.99 |
| O=C1CC(c2ccccc2)C(=O)N2C(=O)CC(c3ccccc3)C(=O)N12 (configuration not stated) | -4.84 |
| Nc1ccc2c(c1)C(=Cc1cccnc1)c1ccccc1-2 | -2.17 |
| CC(=O)c1ccc(NC(=O)C(C)OC(=O)c2ccc(NS(=O)(=O)c3ccc4[nH]c(=O)[nH]c4c3)cc2)cc1 (configuration not stated) | 2.02 |
| CCOc1ccccc1NC(=S)C(=C([O-])c1ccc2c(c1)OCCO2)[n+]1ccc(CC)cc1 | -5.5 |
| O=C1C(Cl)=C(Oc2ccccc2)C(=O)c2ccccc21 | -2.03 |
| CSc1ncnc2c1ncn2CC(=O)C1CCC2C3CCC4=CC(=O)CCC4(C)C3CCC12C (configuration not stated) | 1 |
| O=S(=O)(O)c1cc2onnc2c2ccccc12 | 0.823 |
| CCOC(=O)c1ccc2[nH]c(C)c(CN3CCN(C)CC3)c(=O)c2c1 | 2.26 |

| SMILES | activation of IL-2 secretion [%] |
| --- | --- |
| COC1=CC(=O)OC(c2ccc(OC)cc2)C1 (configuration not stated) | -4.88 |
| CCOC(=O)c1ccccc1OC(=O)Oc1ccccc1C(=O)OCC | 12.8 |
| COc1ccc(CCN2CC(C(=O)OCC(=O)NCc3ccccc3Cl)CC2=O)cc1OC (configuration not stated) | 10.2 |
| O=C(CNC(=O)c1cc(S(=O)(=O)N2CCOCC2)ccc1N1CCCC1)Nc1ccc(F)c(F)c1 | 2.72 |
| COc1cc2[nH]c(O)c(C=O)c2cc1OC | 1.43 |
| Cc1ccc(Nc2c(O)nc[nH]c2=O)cc1C | -0.131 |
| NC(=O)C1(Nc2ccc([N+](=O)[O-])cc2)CCCC1 | -2.68 |
| O=C1COc2c1ccc(O)c2O | -2.28 |
| O=C(Cc1ccc(Cl)cc1)c1ccccc1 | -1.31 |
| c1ccc2c(c1)OC1OC2Oc2ccccc21 | -1 |
| CCc1ccc(C(=O)C(C)OC(=O)CN2C(=O)NC3(CCCC3)C2=O)cc1 (configuration not stated) | 0.426 |
| CCOC(=O)C1CCCN(C(=O)Cn2ncc3c(=O)oc4ccc(C)cc4c32)C1 (configuration not stated) | 3.09 |
| CC(=O)OCC1(O)CC23CCC4c5ccoc5CCC4(C)C2CCC1C3 (configuration not stated) | -4.8 |
| CC(=O)CSc1nc(CCc2ccccc2)c(C#N)c(=O)[nH]1 | -2.27 |
| CCN(CC)CCCC(C)n1c2nc(=O)[nH]c(=O)c-2nc2cc(Cl)ccc21 (configuration not stated) | -2.28 |
| c1ccc(-c2c[nH]c(-c3ccccc3)c2)cc1 | -2.6 |
| O=C(NCC1(N2CCCCC2)CCCCC1)c1cccc(S(=O)(=O)Nc2ccccc2Cl)c1 | -1.93 |
| COc1ccc(S(=O)(=O)N2C[C@H]3CON(C)[C@H]3C[C@H]2c2cccc(Br)c2)cc1 | 0.192 |
| CC(C)c1cc(N=O)cc(C(C)C)c1O | 0.896 |
| COC(=O)CC(CC(=O)OC)n1cccc1 | 5.57 |
| CCOc1ccc(/C=C(/C#N)c2nnc(N3CCOCC3)n2-c2ccccc2)cc1OC | 14.1 |
| O=C(Cc1ccc(NC(=O)C2CCCN(C(=O)C3CCCCC3)C2)cc1)Nc1cccc(C(=O)N2CCCCC2)c1 (configuration not stated) | -6.51 |

| SMILES | activation of IL-2 secretion [%] |
| --- | --- |
| Cc1[nH]c(N)nc(=S)c1CCCNc1ccccc1 | -4.36 |
| CC(=NNC(=O)c1ccncc1)c1ccc(Cl)c(Cl)c1 | 0.449 |
| O=C(CCCCCCCC(=O)N1CCCCC1)N1CCCCC1 | 1.97 |
| NC(=O)C1(N2CCCC2)CCN(Cc2ccccc2)CC1 | -0.103 |
| CCOc1cc(C(=O)N(Cc2ccccc2)c2ccc(C)cc2)ccc1OCC(=O)N1CCOCC1 | -0.923 |
| CN(C(=O)c1ccc(NC(=O)Cc2cccc(NC(=O)C3CCN(C(=O)c4ccccc4)CC3)c2)cc1)C1CC1 | 0.0664 |
| COCC(=O)N(C)[C@H]1C[C@H]2c3cc(Oc4ccccc4C)ccc3CCN2C(=O)[C@H]1[C@H](C)O | 8.09 |
| CCN(CC)S(=O)(=O)c1cccc(NC(=O)c2ccc(S(=O)(=O)N3CCCC3)cc2)c1 | -28.5 |
| CCOC(=O)CCC(NC(=O)c1ccc(CNc2nc3cc(C(F)(F)F)ccc3nc2C(=O)OCC)cc1)C(=O)OCC (configuration not stated) | -0.383 |
| N#CC1(Nc2ccc(-c3ccc(Cl)cc3)cc2)CCCC1 | -4.8 |
| O=C(O)C(c1cccs1)C1(O)CCCCC1 (configuration not stated) | 3.18 |
| COc1ccccc1NC(=O)N(O)C1(C#N)CCCCC1 | -5.54 |
| CC(C)Cc1nnc(N)s1 | -2.99 |
| Cn1c(N)cc(=O)n(C)c1=S | 1.37 |
| CN1C(c2ccc(F)cc2)=CS/C1=C(/C#N)c1nnc2n1-c1ccccc1SC2 | 4.24 |
| COc1ccc2c(c1)c(=Cc1ccc(N(C)C)cc1)c1cc(-c3ccccc3)[n+](C)n12 | -1.83 |
| O=C(Nc1cccc(Br)c1)C1CC(=O)N(C2CCCC2)C1 (configuration not stated) | 7.06 |
| Cc1cc(OCCCC(=O)Nc2cc(S(=O)(=O)N3CCOCC3)ccc2N2CCOCC2)ccc1Cl | -1.39 |
| Cc1cc(NC(=O)C(C)SCC(=O)Nc2cccc(S(=O)(=O)N3CCCCCC3)c2)no1 (configuration not stated) | 0.672 |
| Oc1ccc(-c2nc3ccccc3nc2-c2ccc(O)cc2O)c(O)c1 | -0.514 |
| CSCCC(NS(=O)(=O)c1ccc(C)cc1)C(=O)N(C)CC(=O)Nc1ccccc1Br (configuration not stated) | -0.958 |
| CCCCN1CC(COc2ccccc2)Oc2cccc(F)c2S1(=O)=O (configuration not stated) | 4.26 |

| SMILES | activation of IL-2 secretion [%] |
| --- | --- |
| CC(C)=CCc1ccc(O)c(=O)cc1C(C)C | 12.1 |
| CC1(C)C(=O)CCC2(C)C1=CCC1C2C(=O)CC2(C)C1CCC2(O)C(=O)CO (configuration not stated) | 0.234 |
| COC1=CC(=O)OC(C)(c2ccccc2)C1 (configuration not stated) | -3.37 |
| O=C(NCC1CCCCC1)NCC1CCCCC1 | -9.34 |
| Cc1ccc(NC(=O)C(C)OC(=O)C2CC3CCCC(C2)C3=O)cc1S(=O)(=O)N1CCOCC1 (configuration not stated) | 6.86 |
| COc1ccc(CNC(=O)COC(=O)C2=Cc3ccccc3OC2)cc1 | 0.823 |
| COC1C(CO)OC(n2cnc3c(=S)nc(N)[nH]c32)C1O (configuration not stated) | -2.7 |
| O=C(c1cccc(S(=O)(=O)N2CCCCCC2)c1)N1CCN(Cc2ccccc2)CC1 | 4.29 |
| O=C1NC(c2ccccc2)Cc2ccncc21 (configuration not stated) | 1.23 |
| CN1CCOC1c1ccc(C2OCCN2C)cc1 (configuration not stated) | 4 |
| CC1CCCN(C(=O)Cn2c(=O)oc3cc(S(=O)(=O)N4CCCCC4C)ccc32)C1 (configuration not stated) | 1.25 |
| O=C(Cc1ccc(NC(=O)C2CCCN(C(=O)CCc3ccccc3)C2)cc1)Nc1ccc(C(=O)N2CCOCC2)cc1 (configuration not stated) | 6.18 |
| CCOc1ccc(S(=O)(=O)N2CCN(C(=O)c3oc4ccccc4c3C)CC2)cc1 | -1.99 |
| CN(C(=O)c1cccc(NC(=O)Cc2ccc(NC(=O)C3CCN(C(=O)C4CCCCC4)CC3)cc2)c1)C1CCC1 | -2.83 |
| COc1cc2c(cc1OC)C1C(=O)c3cc(OS(C)(=O)=O)c(OC)cc3C1N(C)C2=O (configuration not stated) | 18 |
| Nc1cc(=O)n(Cc2ccccc2)c(=O)n1Cc1ccccc1 | 1.08 |
| c1ccc(CNc2ncnc3[nH]ncc23)cc1 | -0.266 |
| C[n+]1cccc(C(=O)O)c1 | -1.15 |
| O=S(=O)(Cc1ccc(Cl)cc1Cl)c1ccc(Cl)cc1 | -0.548 |
| CCOC(=O)[C@H]1[C@H]2COc3ccc(Br)cc3[C@@H]2N2C(=O)CN(C)C(=O)[C@@]12C | -0.578 |
| O=[N+]([O-])c1cccc(C=NN=Cc2ccccc2O)c1 | 3.44 |
| O=C(Nc1ccc2ccccc2c1[N+](=O)[O-])c1ccccc1 | 2.49 |

| SMILES | activation of IL-2 secretion [%] |
| --- | --- |
| COc1ccc(NS(=O)(=O)c2ccc(N3CCOCC3)c(NC(=O)/C=C/C(=O)O)c2)cc1 | -0.522 |
| Cc1nc2ccc(N)nc2nc1C | 1.17 |
| CCOC(=O)C(CO)NC(=O)C1(NC(C)=O)CCCC1 (configuration not stated) (Ac-[Ac5c]-[ξS]-OEt) | -9.89 |
| COc1ccc(N=C2C=CC(=O)O2)cc1 | 2.72 |
| C/C(=N\Nc1ccc(Cl)nn1)c1ccccc1O | -4.92 |
| O=C(NNC(=O)c1ccc2ccccc2c1)c1ccc(Cl)cc1 | 3.64 |
| COC(=O)Cc1nc2c(N)nc(N)nc2[nH]c1=O | 2.41 |
| CC(C)OC(=O)c1ccc(NCc2cc(O)ccc2O)cc1Cl | -2.79 |
| Cc1cc([N+](=O)[O-])c(=O)[nH]c1C | -6.49 |
| O=C(O)c1ccc(NN=CC2=C(N3CCOCC3)/C(=C/c3ccccc3)CC2)cc1 | -1.53 |
| CCN1C[C@@H]2[C@@H]3C(=O)N(C)C(=O)[C@@H]3[C@](C)(C1=O)N2C(=O)c1ccccc1 | 1.71 |
| COc1ccc(Br)cc1/C=N/Nc1ccc(S(=O)(=O)Nc2ccccc2C(=O)O)cc1[N+](=O)[O-] | -1.12 |
| O=C(Nc1c[nH]c(=O)[nH]c1=O)OCc1ccccc1 | -1.09 |
| O=C(Nc1ccn(CCCNCc2ccc3[nH]ccc3c2)c(=O)n1)OCc1ccccc1 | 3.57 |
| CCCCNCCS(=O)(=O)NCc1ccccc1 | -4.58 |
| COc1ccc2nc(N3C(=O)C(O)=C(C(=O)c4ccco4)C3c3ccco3)sc2c1 (configuration not stated) | 1.73 |
| COc1ccc(C(CNC(=O)c2cccc(S(=O)(=O)Nc3ccc(Br)cc3)c2)N(C)C)cc1 (configuration not stated) | -9.63 |
| CCCCC(=O)NC(c1ccc(OC)c(OC)c1)c1ccc2cccnc2c1O (configuration not stated) | 3.02 |
| O=c1[nH]c(=S)[nH]c(O)c1/C=C1\C=Nc2ccccc21 | -2.5 |
